Measured values as given in PubChem BioAssay (Tox21).
Inconclusive results are not listed. The source made the active and inactive calls. Unless noted, the call rests on the fitted dose curve; in most records, active means well fitted curve in the direction sought with a large enough effect in the repeat runs; inconclusive means weak or mixed curves; inactive means no such curve, though single readings can be large; an effect the other way counts as inactive or inconclusive.

Target: Retinoic acid receptor RXR-alpha (Homo sapiens) (UniProt P19793)
Experiment: qHTS assay to identify small molecule agonists of the RXR signaling pathway (AID 1159527; calls by dose curve; further: nearly all actives have a fitted effect of over 35% in size)
Details: HEK293T RXRa-UAS-bla, beta-lactamase ratio, 16 h; series mostly up to 76.8 µM; activation: at the top concentration
How it was run: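 Using 9-cis retinoic acid as the reference agonist, chemicals were tested in HEK 293T cells […] for 16 hr; substrate loading lasted 2 hr at room temperature.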
On the % scale 0 is the no-effect control and ±100 the full control effect.

Sequence of Retinoic acid receptor RXR-alpha (Homo sapiens) (P19793 whole entry, looked up): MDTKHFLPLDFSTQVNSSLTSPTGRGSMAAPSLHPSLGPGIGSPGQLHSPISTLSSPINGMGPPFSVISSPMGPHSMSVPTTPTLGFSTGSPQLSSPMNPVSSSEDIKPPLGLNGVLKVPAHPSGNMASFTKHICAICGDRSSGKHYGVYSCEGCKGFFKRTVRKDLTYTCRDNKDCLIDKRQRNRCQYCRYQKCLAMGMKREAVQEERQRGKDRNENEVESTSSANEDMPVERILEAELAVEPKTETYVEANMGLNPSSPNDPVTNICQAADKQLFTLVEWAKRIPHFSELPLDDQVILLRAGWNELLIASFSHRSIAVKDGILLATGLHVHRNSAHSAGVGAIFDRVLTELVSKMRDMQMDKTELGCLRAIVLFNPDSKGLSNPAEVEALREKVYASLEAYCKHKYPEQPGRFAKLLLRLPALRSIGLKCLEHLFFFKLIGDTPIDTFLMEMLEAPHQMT

Structure (SMILES)	activation
Cc1ncc([N+](=O)[O-])n1CC(C)O (configuration not stated)	-0.791% [at 35.3 µM] (inactive)
CC(=O)CCc1ccc(OC(C)=O)cc1	2.84% (inactive)
CC(C)OC(=O)OCOP(=O)(CO[C@H](C)Cn1cnc2c(N)ncnc21)OCOC(=O)OC(C)C	-0.08% [at 35.3 µM] (inactive)
CC12CCC(C1)C(C)(C)C2O (configuration not stated)	0.929% (inactive)
CCN(CC)CCN	4.47% [at 35.3 µM] (inactive)
CO[Si](CCCn1c(=O)n(CCC[Si](OC)(OC)OC)c(=O)n(CCC[Si](OC)(OC)OC)c1=O)(OC)OC	-1.19% [at 35.3 µM] (inactive)
CC(=O)CC(=O)OC(C)(C)C	7.7% (inactive)
OCC1CCC(CO)CC1 (configuration not stated)	-1.08% (inactive)
OCC1(CO)COCOC1	7.06% (inactive)
CCC(C(=O)OCCN1CCOC(c2ccccc2)C1C)c1ccccc1 (configuration not stated)	-18.3% [at 35.3 µM] (inactive)
COc1cc(OC)nc(O[C@H](C(=O)O)C(OC)(c2ccccc2)c2ccccc2)n1	-8.47% [at 35.3 µM] (inactive)
CCOC(CN1CCN(CC(C)C(=O)c2ccccc2)CC1)c1ccccc1 (configuration not stated)	-12% [at 15.8 µM] (inactive)
C=CCSSCCC	1.5% (inactive)

System: not listed separately
Experiment: qHTS assay to identify small molecule agonists of the RXR signaling pathway - cell viability counter screen (AID 1159529); further: nearly all actives have a fitted effect of over 50% in size
Details: RXR-alpha-bla HEK293T viability, CellTiter-Glo, 16 h; series mostly up to 76.8 µM; activity change, negative = cytotoxicity: at the top concentration
How it was run: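 Compounds dissolved in DMSO were pinned onto HEK 293T cells carrying a beta-lactamase reporter under RXR-alpha control and incubated 16 hr. Cytotoxicity was then quantified by CellTiter-Glo luminescence.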

Structure (SMILES)	activity change, negative = cytotoxicity
ONc1ccccc1	-6.15% (inactive)
CC(C)OC(=O)CCC(=O)OC(C)C	-6.98% (inactive)
CC(C)(CO)C(O)C(=O)NCCCO (configuration not stated)	10.8% (inactive)
Cn1c(=O)c2[nH]c(Br)nc2n(C)c1=O	2.51% [at 35.3 µM] (inactive)
COC(=O)CCCCC(=O)O	6.67% (inactive)
N[C@@H](Cc1ccc(O)cc1)C(=O)O	2.08% [at 6.97 µM] (inactive)
COc1ccc(CCO)cc1	12.9% (inactive)
C[C@@H](O)C(=O)O	1.11% (inactive)
CCCc1ccc(O)cc1	-7.87% (inactive)
CC1(C)Oc2ccc(C#N)cc2[C@@H](N2CCCC2=O)[C@@H]1O	3.33% [at 35.3 µM] (inactive)
CCC/C=C(\C=O)CC	0.376% (inactive)
CC(C)=CCC/C(C)=C/COC=O	-12.1% (inactive)
O=C(CCCCC(=O)Nc1c(I)cc(I)c(C(=O)O)c1I)Nc1c(I)cc(I)c(C(=O)O)c1I	-3.07% [at 35.3 µM] (inactive)
COP(=O)(O)OP(=O)(O)OC	-5.51% (inactive)
O=C(O)CCCCCC(=O)O	10% (inactive)
COS(=O)(=O)O	19% (inactive)
C[C@]12CCC(=O)C=C1CC[C@H]1[C@@H]3CC[C@](O)(C(=O)CO)[C@@]3(C)C[C@H](O)[C@@]12F	-1.14% [at 35.3 µM] (inactive)
CCCCCCCCCOC(=O)CCCCC(=O)OCCCCCCC	-0.679% (inactive)
O=C1NC(c2ccccc2)(c2ccccc2)C(=O)N1COP(=O)(O)O	0.376% [at 35.3 µM] (inactive)

Structure (SMILES)	activity change, negative = cytotoxicity
[O-][n+]1cccc(/C(Cl)=N/OC[C@@H](O)CN2CCCCC2)c1	4.77% [at 35.3 µM] (inactive)
CC(C)NC(=O)c1ccc(C=O)cc1	-2.38% [at 35.3 µM] (inactive)
O=C1c2ccccc2C(=O)c2cc(Cl)ccc21	5.38% [at 6.97 µM] (inactive)
CCc1occc(=O)c1O	0.0508% (inactive)
CC(C)[C@H]1CC[C@H](C)C[C@@H]1O	1.56% (inactive)
Cc1ncc([N+](=O)[O-])n1CC(C)O (configuration not stated)	7.6% [at 35.3 µM] (inactive)
CC(=O)CCc1ccc(OC(C)=O)cc1	2.15% (inactive)
CC(C)OC(=O)OCOP(=O)(CO[C@H](C)Cn1cnc2c(N)ncnc21)OCOC(=O)OC(C)C	1.18% [at 35.3 µM] (inactive)
CC12CCC(C1)C(C)(C)C2O (configuration not stated)	11.9% (inactive)
CCN(CC)CCN	0.722% [at 35.3 µM] (inactive)
CO[Si](CCCn1c(=O)n(CCC[Si](OC)(OC)OC)c(=O)n(CCC[Si](OC)(OC)OC)c1=O)(OC)OC	6.65% [at 35.3 µM] (inactive)
CC(=O)CC(=O)OC(C)(C)C	13.8% (inactive)
OCC1CCC(CO)CC1 (configuration not stated)	1.56% (inactive)
OCC1(CO)COCOC1	-2.74% (inactive)
CCC(C(=O)OCCN1CCOC(c2ccccc2)C1C)c1ccccc1 (configuration not stated)	8.52% [at 35.3 µM] (inactive)
COc1cc(OC)nc(O[C@H](C(=O)O)C(OC)(c2ccccc2)c2ccccc2)n1	-11.9% [at 35.3 µM] (inactive)
CCOC(CN1CCN(CC(C)C(=O)c2ccccc2)CC1)c1ccccc1 (configuration not stated)	-11.3% [at 15.8 µM] (inactive)
C=CCSSCCC	6.37% (inactive)

System: not listed separately
Experiment: qHTS assay to identify small molecule antagonists of the retinoid acid receptor (RAR) signaling pathway - cell viability counter screen (AID 1159551); further: nearly all actives have a fitted effect of over 35% in size
Details: C3RL4 cells viability, ATP luminescence (CellTiter-Glo), 6 h; series mostly up to 92.4 µM; activity change, negative = cytotoxicity: at the top concentration
How it was run: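 ATP-based viability, C3RL4 cells, 6 h at 37 C with 1 uM final retinol co-added after compound; luminescence read 30 min post CellTiter-Glo, RT.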

Structure (SMILES)	activity change, negative = cytotoxicity
ONc1ccccc1	-0.151% (inactive)
CC(C)OC(=O)CCC(=O)OC(C)C	-2.36% (inactive)
CC(C)(CO)C(O)C(=O)NCCCO (configuration not stated)	1.76% (inactive)
Cn1c(=O)c2[nH]c(Br)nc2n(C)c1=O	1.71% [at 42.5 µM] (inactive)
COC(=O)CCCCC(=O)O	1.27% (inactive)
N[C@@H](Cc1ccc(O)cc1)C(=O)O	-0.852% [at 8.39 µM] (inactive)
COc1ccc(CCO)cc1	1.33% (inactive)
C[C@@H](O)C(=O)O	2.83% (inactive)
CCCc1ccc(O)cc1	1.02% (inactive)
CC1(C)Oc2ccc(C#N)cc2[C@@H](N2CCCC2=O)[C@@H]1O	-2.75% [at 42.5 µM] (inactive)
CCC/C=C(\C=O)CC	0.367% (inactive)
CC(C)=CCC/C(C)=C/COC=O	2.5% (inactive)
O=C(CCCCC(=O)Nc1c(I)cc(I)c(C(=O)O)c1I)Nc1c(I)cc(I)c(C(=O)O)c1I	6.22% [at 42.5 µM] (inactive)
COP(=O)(O)OP(=O)(O)OC	-0.861% (inactive)
O=C(O)CCCCCC(=O)O	-0.683% (inactive)
COS(=O)(=O)O	-0.0393% (inactive)
C[C@]12CCC(=O)C=C1CC[C@H]1[C@@H]3CC[C@](O)(C(=O)CO)[C@@]3(C)C[C@H](O)[C@@]12F	2.05% [at 42.5 µM] (inactive)
CCCCCCCCCOC(=O)CCCCC(=O)OCCCCCCC	1.92% (inactive)
O=C1NC(c2ccccc2)(c2ccccc2)C(=O)N1COP(=O)(O)O	1.7% [at 42.5 µM] (inactive)

Structure (SMILES)	activity change, negative = cytotoxicity
[O-][n+]1cccc(/C(Cl)=N/OC[C@@H](O)CN2CCCCC2)c1	6.03% [at 42.5 µM] (inactive)
CC(C)NC(=O)c1ccc(C=O)cc1	2.69% [at 42.5 µM] (inactive)
O=C1c2ccccc2C(=O)c2cc(Cl)ccc21	3.77% [at 8.39 µM] (inactive)
CCc1occc(=O)c1O	3.19% (inactive)
CC(C)[C@H]1CC[C@H](C)C[C@@H]1O	3.02% (inactive)
Cc1ncc([N+](=O)[O-])n1CC(C)O (configuration not stated)	-1.37% [at 42.5 µM] (inactive)
CC(=O)CCc1ccc(OC(C)=O)cc1	2.57% (inactive)
CC(C)OC(=O)OCOP(=O)(CO[C@H](C)Cn1cnc2c(N)ncnc21)OCOC(=O)OC(C)C	-0.683% [at 42.5 µM] (inactive)
CC12CCC(C1)C(C)(C)C2O (configuration not stated)	2.96% (inactive)
CCN(CC)CCN	-2.26% [at 42.5 µM] (inactive)
CO[Si](CCCn1c(=O)n(CCC[Si](OC)(OC)OC)c(=O)n(CCC[Si](OC)(OC)OC)c1=O)(OC)OC	0.969% [at 42.5 µM] (inactive)
CC(=O)CC(=O)OC(C)(C)C	1.04% (inactive)
OCC1CCC(CO)CC1 (configuration not stated)	-3.87% (inactive)
OCC1(CO)COCOC1	0.256% (inactive)
CCC(C(=O)OCCN1CCOC(c2ccccc2)C1C)c1ccccc1 (configuration not stated)	-1.14% [at 42.5 µM] (inactive)
COc1cc(OC)nc(O[C@H](C(=O)O)C(OC)(c2ccccc2)c2ccccc2)n1	2.38% [at 42.5 µM] (inactive)
CCOC(CN1CCN(CC(C)C(=O)c2ccccc2)CC1)c1ccccc1 (configuration not stated)	3.44% [at 19 µM] (inactive)
C=CCSSCCC	-0.642% (inactive)
